Laboratory results taken from the supplement of paper PMC10849652.
Of roughly 8,800 targets only a part is listed; those with a hit were picked by preference. About 0.5% of all pairs of compound and target were hits. Unmarked numbers belong to inactive results.

Assays:
Assay in all cases: log2 fold change, soluble protein after heating vs DMSO (PISA); higher = thermal stabilisation; K562 lysate, 10 uM; active = over 0.2 and 3.5 SD of the protein, either way, in both replicates (recomputed)
lapatinib = compound: CS(=O)(=O)CCNCc1ccc(-c2ccc3ncnc(Nc4ccc(OCc5cccc(F)c5)c(Cl)c4)c3c2)o1 [lapatinib]
In short: (§1)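 Quantification was by TMTpro 16plex LC-MS/MS with equalised channel sums, applied to the supernatant after 21,000xg for 90 min. Samples were crude K562 extract at 1 mg/mL protein in PBS pH 7.4 with 1 mM MgCl2, treated with 10 μM compound for 30 min, heated for 3 min across 48°C-58°C, pooled and brought to 0.5% NP-40 at 4°C. Values are log-two fold changes in thermal stability relative to solvent controls, from duplicates.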

pictilisib = compound: CS(=O)(=O)N1CCN(Cc2cc3nc(-c4cccc5[nH]ncc45)nc(N4CCOCC4)c3s2)CC1 [pictilisib]
In short: as §1

crizotinib = compound: C[C@@H](Oc1cc(-c2cnn(C3CCNCC3)c2)cnc1N)c1c(Cl)ccc(F)c1Cl [crizotinib]
In short: as §1

[1] = compound: C[C@H](C1=CC=C(C=C1)C(=O)NC2=C3C=CNC3=NC=C2)N
In short: as §1

duvelisib = compound: C[C@H](Nc1ncnc2nc[nH]c12)c1cc2cccc(Cl)c2c(=O)n1-c1ccccc1 [duvelisib]
In short: as §1

gandotinib = compound: Cc1cc(Nc2cc(CN3CCOCC3)c3nc(C)c(Cc4ccc(Cl)cc4F)n3n2)n[nH]1 [gandotinib]
In short: as §1

tozasertib = compound: Cc1cc(Nc2cc(N3CCN(C)CC3)nc(Sc3ccc(NC(=O)C4CC4)cc3)n2)n[nH]1 [tozasertib]
In short: as §1

doramapimod = compound: Cc1ccc(-n2nc(C(C)(C)C)cc2NC(=O)Nc2ccc(OCCN3CCOCC3)c3ccccc23)cc1 [doramapimod]
In short: as §1

bafetinib = compound: Cc1ccc(NC(=O)c2ccc(CN3CC[C@H](N(C)C)C3)c(C(F)(F)F)c2)cc1Nc1nccc(-c2cncnc2)n1 [bafetinib]
In short: as §1

[2] = compound: Cc1cccc(CC(=O)N2CCc3c2ccc(-c2cn(C)c4ncnc(N)c24)c3F)n1
In short: as §1

nilotinib = compound: Cc1cn(-c2cc(NC(=O)c3ccc(C)c(Nc4nccc(-c5cccnc5)n4)c3)cc(C(F)(F)F)c2)cn1 [nilotinib]
In short: as §1

[3] = compound: Cc1nc(Nc2n[nH]c3c2CN(C(=O)N[C@H](CN(C)C)c2ccccc2)C3(C)C)c2sccc2n1
In short: as §1

dasatinib = compound: Cc1nc(Nc2ncc(C(=O)Nc3c(C)cccc3Cl)s2)cc(N2CCN(CCO)CC2)n1 [dasatinib]
In short: as §1

[4] = compound: Cc1ncc(-c2ccnc(Nc3ccc(S(C)(=O)=O)cc3)n2)n1C(C)C
In short: as §1

[5] = compound: Cn1cc(-c2ccc3c(c2)CCN3C(=O)Cc2cccc(C(F)(F)F)c2)c2c(N)ncnc21
In short: as §1

quisinostat = compound: Cn1cc(CNCC2CCN(c3ncc(C(=O)NO)cn3)CC2)c2ccccc21 [quisinostat]
In short: as §1

tipifarnib = compound: Cn1cncc1[C@@](N)(c1ccc(Cl)cc1)c1ccc2c(c1)c(-c1cccc(Cl)c1)cc(=O)n2C [tipifarnib]
In short: as §1

[6] = compound: NC(=O)Nc1cc(-c2cccc(F)c2)sc1C(=O)N[C@H]1CCCNC1
In short: as §1

[7] = compound: NC(=O)c1cnc(N[C@@H]2CCCC[C@@H]2N)nc1Nc1cccc(-n2nccn2)c1
In short: as §1

[8] = compound: NC1(c2ccc(-c3nc4ccn5c(=O)[nH]nc5c4cc3-c3ccccc3)cc2)CCC1
In short: as §1

UniProt Q9NRW3, sequence (Q9NRW3 whole entry, looked up): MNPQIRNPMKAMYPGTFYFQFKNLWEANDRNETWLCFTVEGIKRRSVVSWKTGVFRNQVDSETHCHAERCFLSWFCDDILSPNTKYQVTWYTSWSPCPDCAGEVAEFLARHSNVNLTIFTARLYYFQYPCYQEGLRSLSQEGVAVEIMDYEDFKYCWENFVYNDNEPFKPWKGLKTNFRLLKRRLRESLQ
UniProt Q9BTT0, sequence (Q9BTT0 whole entry, looked up): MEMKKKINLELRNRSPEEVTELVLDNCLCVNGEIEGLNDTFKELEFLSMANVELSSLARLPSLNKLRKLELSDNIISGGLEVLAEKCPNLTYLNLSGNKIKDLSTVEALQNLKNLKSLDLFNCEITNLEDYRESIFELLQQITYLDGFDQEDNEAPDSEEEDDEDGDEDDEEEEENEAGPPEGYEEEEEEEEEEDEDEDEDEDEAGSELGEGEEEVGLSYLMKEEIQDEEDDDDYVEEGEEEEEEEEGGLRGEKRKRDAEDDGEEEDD
UniProt Q9UH62, sequence (Q9UH62 whole entry, looked up): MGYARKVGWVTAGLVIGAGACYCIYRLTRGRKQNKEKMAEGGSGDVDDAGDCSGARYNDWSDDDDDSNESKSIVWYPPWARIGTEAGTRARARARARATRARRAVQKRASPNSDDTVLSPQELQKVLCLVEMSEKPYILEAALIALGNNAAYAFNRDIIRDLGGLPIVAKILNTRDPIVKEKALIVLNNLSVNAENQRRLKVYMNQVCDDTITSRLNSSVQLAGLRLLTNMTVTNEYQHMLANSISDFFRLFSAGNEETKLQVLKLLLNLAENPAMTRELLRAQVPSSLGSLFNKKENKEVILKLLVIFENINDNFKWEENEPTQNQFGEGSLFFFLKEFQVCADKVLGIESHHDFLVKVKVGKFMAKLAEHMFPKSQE
UniProt Q13155, sequence (Q13155 whole entry, looked up): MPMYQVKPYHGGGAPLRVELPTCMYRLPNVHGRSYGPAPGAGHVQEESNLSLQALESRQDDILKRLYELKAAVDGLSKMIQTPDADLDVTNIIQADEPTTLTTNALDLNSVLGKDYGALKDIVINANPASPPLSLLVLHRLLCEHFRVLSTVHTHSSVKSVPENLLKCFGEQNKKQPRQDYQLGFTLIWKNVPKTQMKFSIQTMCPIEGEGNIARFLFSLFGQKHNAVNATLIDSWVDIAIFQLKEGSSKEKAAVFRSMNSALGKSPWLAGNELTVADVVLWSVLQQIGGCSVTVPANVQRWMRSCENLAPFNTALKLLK
UniProt P27695, sequence (P27695 whole entry, looked up): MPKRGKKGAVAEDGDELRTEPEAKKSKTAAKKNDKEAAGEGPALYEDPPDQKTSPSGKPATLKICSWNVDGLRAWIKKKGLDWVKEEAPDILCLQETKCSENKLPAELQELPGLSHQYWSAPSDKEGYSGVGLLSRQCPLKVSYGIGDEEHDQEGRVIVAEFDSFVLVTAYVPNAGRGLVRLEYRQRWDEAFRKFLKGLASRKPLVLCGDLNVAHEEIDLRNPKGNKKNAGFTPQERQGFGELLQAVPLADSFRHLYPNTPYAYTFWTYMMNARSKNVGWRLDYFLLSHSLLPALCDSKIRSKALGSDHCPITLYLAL
UniProt P50995, sequence (P50995 whole entry, looked up): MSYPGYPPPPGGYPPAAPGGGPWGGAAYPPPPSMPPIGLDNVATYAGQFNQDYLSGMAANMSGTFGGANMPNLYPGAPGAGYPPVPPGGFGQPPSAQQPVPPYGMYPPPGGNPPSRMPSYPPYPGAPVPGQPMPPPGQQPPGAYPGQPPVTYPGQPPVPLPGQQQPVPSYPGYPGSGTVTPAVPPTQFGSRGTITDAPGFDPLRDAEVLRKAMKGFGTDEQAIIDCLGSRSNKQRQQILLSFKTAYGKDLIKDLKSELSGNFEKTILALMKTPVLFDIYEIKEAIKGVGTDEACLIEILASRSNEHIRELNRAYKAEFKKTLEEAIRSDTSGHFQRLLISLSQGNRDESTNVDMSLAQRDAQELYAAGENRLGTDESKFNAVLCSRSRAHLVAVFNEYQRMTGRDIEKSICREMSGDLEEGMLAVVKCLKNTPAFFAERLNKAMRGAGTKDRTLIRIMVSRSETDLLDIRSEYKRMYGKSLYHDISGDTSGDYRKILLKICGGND
UniProt Q96BM9, sequence (Q96BM9 whole entry, looked up): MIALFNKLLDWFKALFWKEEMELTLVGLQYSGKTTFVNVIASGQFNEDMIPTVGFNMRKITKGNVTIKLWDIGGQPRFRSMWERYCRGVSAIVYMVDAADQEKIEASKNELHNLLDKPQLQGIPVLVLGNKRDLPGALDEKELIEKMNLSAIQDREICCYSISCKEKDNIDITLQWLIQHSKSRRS
UniProt P00352, sequence (P00352 whole entry, looked up): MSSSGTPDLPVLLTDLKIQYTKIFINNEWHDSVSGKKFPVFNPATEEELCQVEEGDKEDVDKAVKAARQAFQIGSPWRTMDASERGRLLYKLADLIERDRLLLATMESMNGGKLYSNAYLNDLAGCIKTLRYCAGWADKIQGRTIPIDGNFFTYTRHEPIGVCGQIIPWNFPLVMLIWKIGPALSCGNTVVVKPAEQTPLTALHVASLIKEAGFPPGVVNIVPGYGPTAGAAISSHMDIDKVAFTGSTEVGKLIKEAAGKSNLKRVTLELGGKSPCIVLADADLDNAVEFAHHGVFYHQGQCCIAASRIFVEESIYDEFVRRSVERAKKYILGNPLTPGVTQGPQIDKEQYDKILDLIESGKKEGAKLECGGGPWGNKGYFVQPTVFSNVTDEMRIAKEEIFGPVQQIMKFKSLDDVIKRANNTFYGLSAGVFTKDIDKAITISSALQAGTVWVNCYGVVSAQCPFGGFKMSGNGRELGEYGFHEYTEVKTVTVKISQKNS
UniProt P09110, sequence (P09110 whole entry, looked up): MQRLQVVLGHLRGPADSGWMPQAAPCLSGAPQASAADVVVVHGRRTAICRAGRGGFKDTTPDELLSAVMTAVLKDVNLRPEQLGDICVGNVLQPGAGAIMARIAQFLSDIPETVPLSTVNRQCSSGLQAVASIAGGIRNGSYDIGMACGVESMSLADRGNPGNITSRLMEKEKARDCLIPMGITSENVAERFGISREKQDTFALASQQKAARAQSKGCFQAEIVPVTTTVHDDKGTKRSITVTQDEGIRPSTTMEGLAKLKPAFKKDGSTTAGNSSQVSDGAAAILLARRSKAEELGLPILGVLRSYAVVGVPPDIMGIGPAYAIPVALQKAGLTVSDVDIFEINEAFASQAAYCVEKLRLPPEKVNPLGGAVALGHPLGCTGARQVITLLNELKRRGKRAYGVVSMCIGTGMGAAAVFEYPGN
UniProt Q9Y4X0, sequence (Q9Y4X0 whole entry, looked up): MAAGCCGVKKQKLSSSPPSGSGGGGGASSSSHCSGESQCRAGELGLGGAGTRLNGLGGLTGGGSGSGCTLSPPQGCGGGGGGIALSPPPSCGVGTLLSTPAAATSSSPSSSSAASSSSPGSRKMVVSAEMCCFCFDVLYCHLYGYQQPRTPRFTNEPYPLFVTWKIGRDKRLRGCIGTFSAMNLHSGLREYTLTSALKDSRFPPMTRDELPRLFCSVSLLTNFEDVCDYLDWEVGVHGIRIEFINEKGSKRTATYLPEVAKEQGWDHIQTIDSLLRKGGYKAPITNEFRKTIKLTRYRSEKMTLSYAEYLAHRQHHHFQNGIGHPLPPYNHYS
UniProt P55265, sequence (P55265 whole entry, looked up): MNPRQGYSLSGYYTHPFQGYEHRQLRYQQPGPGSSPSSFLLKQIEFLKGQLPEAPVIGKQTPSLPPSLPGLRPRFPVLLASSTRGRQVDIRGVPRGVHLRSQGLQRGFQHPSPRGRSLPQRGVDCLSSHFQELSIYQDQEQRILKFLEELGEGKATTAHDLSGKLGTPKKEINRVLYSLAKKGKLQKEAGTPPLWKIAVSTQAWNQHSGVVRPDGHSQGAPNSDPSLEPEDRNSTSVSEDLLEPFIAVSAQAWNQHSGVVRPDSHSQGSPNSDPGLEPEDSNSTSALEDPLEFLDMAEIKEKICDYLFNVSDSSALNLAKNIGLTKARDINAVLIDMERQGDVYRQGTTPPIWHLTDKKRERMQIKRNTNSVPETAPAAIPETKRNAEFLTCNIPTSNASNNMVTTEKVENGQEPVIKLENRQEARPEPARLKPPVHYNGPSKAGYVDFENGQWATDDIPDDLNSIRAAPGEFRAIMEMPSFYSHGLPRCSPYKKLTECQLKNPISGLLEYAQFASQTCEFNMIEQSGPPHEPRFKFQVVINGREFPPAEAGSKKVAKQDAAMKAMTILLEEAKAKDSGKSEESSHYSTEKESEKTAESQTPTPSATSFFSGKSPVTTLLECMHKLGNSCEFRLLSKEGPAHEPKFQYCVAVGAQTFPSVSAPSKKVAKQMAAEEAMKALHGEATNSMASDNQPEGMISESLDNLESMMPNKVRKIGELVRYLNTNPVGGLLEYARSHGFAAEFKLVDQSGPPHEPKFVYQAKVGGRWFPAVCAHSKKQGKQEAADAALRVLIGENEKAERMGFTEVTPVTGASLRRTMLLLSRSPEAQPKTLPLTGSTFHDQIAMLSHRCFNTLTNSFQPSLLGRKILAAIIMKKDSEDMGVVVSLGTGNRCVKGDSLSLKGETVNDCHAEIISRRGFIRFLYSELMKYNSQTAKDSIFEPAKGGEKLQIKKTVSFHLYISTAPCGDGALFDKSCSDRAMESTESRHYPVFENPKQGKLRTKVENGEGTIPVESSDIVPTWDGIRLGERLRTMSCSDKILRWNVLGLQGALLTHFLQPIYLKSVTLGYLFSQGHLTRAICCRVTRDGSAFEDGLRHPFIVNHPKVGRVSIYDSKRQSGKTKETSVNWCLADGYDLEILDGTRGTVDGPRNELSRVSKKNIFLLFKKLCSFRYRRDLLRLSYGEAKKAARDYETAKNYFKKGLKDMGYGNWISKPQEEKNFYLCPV
UniProt P39687, sequence (P39687 whole entry, looked up): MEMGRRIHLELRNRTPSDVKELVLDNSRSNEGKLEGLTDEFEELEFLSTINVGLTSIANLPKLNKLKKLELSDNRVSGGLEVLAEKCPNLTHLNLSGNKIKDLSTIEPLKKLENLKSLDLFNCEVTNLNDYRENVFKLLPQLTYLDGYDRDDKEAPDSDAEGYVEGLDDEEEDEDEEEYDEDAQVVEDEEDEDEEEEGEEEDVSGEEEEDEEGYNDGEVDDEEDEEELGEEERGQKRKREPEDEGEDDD

Target	log2 fold change (lapatinib)	log2 fold change (pictilisib)	log2 fold change (crizotinib)	log2 fold change [1]	log2 fold change (duvelisib)	log2 fold change (gandotinib)	log2 fold change (tozasertib)	log2 fold change (doramapimod)	log2 fold change (bafetinib)	log2 fold change [2]	log2 fold change (nilotinib)	log2 fold change [3]	log2 fold change (dasatinib)	log2 fold change [4]	log2 fold change [5]	log2 fold change (quisinostat)	log2 fold change (tipifarnib)	log2 fold change [6]	log2 fold change [7]	log2 fold change [8]
ADAR isoform 4 (UniProt P55265)	0.023	-0.135	0	0.01	0.016	-0.038	0.016	0.069	-0.16	0.028	0.006	0.012	-0.026	-0.027	0.009	-0.114	-0.009	0.015	-0.009	0.029
APOB (UniProt P04114)	0.054	0.004	-0.003	-0.182	0.104	0.084	0.015	0.024	-0.091	0.06	-0.002	0.022	-0.096	-0.017	-0.038	-0.092	0.033	0.013	-0.035	0.008
AP3D1 isoform 5 (UniProt O14617)	0.008	0.01	-0.02	-0.061	0.023	0.05	0.019	0.059	-0.042	0.081	-0.001	0.018	-0.043	0.002	0.003	-0.002	-0.002	0.016	-0.007	0.03
APEX1 (UniProt P27695)	0.022	0.039	-0.01	0.352 (active)	-0.025	-0.042	-0.029	-0.045	0.106	-0.067	0.045	-0.037	0.002	-0.027	0.018	0.016	0.001	0.021	-0.011	-0.008
ALDH1A1 (UniProt P00352)	0.002	-0.068	0.004	0.05	-0.023	-0.111	-0.006	-0.015	0.061	-0.164	0.036	-0.019	0.306 (active)	-0.012	-0.04	0.015	0.019	0.014	-0.011	0.034
ANP32E (UniProt Q9BTT0)	-0.026	0.003	0.007	-0.017	0.015	0.013	0.041	-0.017	-0.003	-0.032	0.075	0.025	0.015	0.028	-0.038	0.016	-0.02	-0.011	-0.065	0.023
ARMCX3 (UniProt Q9UH62)	-0.058	0.005	-0.076	0.078	0.064	-0.064	0.005	-0.003	-0.044	0.032	0.023	-0.028	-0.107	-0.003	0.067	-0.057	-0.008	0.04	0.008	-0.002
ARL8A (UniProt Q96BM9)	-0.11	0.038	0.091	0.426 (active)	-0.078	0	-0.063	-0.005	-0.016	-0.088	0.003	0.049	0.037	0.091	-0.049	0.17	-0.203	0.153	0.247	-0.054
ANP32A (UniProt P39687)	0.068	-0.001	0	-0.063	-0.003	0.065	0.014	0.096	0.126	0	-0.003	0.03	0.125	-0.011	-0.039	-0.006	0.002	-0.097	0.012	-0.359 (active)
ANXA11 (UniProt P50995)	-0.005	-0.008	0.001	-0.044	-0.022	0.008	0.026	0.012	-0.03	0.039	0.014	-0.017	-0.033	-0.029	0.016	0.005	-0.011	-0.002	0.009	0.028
ARHGAP21 (UniProt Q5T5U3)	0.081	-0.116	-0.073	0.071	-0.007	0.102	-0.092	0.013	-0.133	0.053	-0.017	-0.014	-0.039	-0.036	0.017	-0.06	0.019	0.053	0.002	-0.021
AIMP2 (UniProt Q13155)	-0.006	0.015	-0.047	0.05	-0.018	-0.12	0.041	0.029	-0.03	-0.032	0.015	-0.015	-0.048	-0.002	-0.007	-0.009	-0.003	0.045	-0.012	-0.007
AKR1B1 (UniProt P15121)	-0.009	0.006	0.065	-0.102	-0.006	0.037	-0.014	-0.022	0.011	0.006	0.031	-0.022	0.086	0.028	-0.136	0.016	-0.036	0.03	-0.009	0.038
AMMECR1 (UniProt Q9Y4X0)	0.005	-0.013	-0.011	-0.027	0.022	-0.019	0.039	-0.009	-0.04	0.037	-0.005	-0.025	-0.037	0.017	0.035	-0.054	0.022	0.021	0.007	-0.024
APOBEC3C (UniProt Q9NRW3)	0.011	0.033	-0.09	-0.058	0.021	0.066	-0.055	0.1	-0.023	0.153	0.082	-0.014	-0.005	0	0.042	-0.144	-0.024	-0.067	-0.001	0.028
ACAA1 (UniProt P09110)	0.017	-0.005	0.014	-0.015	-0.014	0.056	-0.043	-0.001	0.045	-0.011	0.035	-0.019	0.014	-0.007	-0.027	-0.026	0.011	-0.001	-0.016	0.009
